From PubChem BioAssay
Entries with a potency or affinity are not part of this list. Inconclusive results are not listed. The source made the active and inactive calls. Unless noted, the rule behind the calls is not given here.

Assays:
[1] = IOSE-T80 viability loss, PAX8-independent line – cell-based, cherry-pick, selectivity assay for PAX8 inhibitor project, dose response (AID 687032;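 active = fitted half-maximal concentration for viability loss no higher than twice the top valid dose, in every repeat run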;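 note: cells exposed to compound for 96 h before reading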); settings: CellTiterGlo ATP luminescence, 96 h; series mostly up to 35 µM
[2] = CMV-driven luciferase expression suppression in HEK293 – cell-based, luminescence, dry powder, counter-screen for Pax8 inhibitor project, dose response (AID 743020;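 active = signal-lowering compounds whose fitted half-maximal concentration is at or below twice the top tested dose in every run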;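 note: HEK293 cells stably expressing the CMV luciferase reporter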); settings: HEK293 CMV-luciferase reporter, SteadyGlo luminescence, 24 h; series mostly up to 35 µM
[3] = A2780 cell killing – plate reader, dry powder samples, cytotoxicity control, dose response (AID 743046); settings: A2780 ovarian cancer cytotoxicity; series mostly up to 35 µM
[4] = OVCAR8 cell viability loss – plate reader, dry powder samples, PAX8 project, dose response (AID 743197); settings: series mostly up to 35 µM
[5] = IGROV1 cell killing – plate reader, dry powder samples, PAX8 inhibitor project, dose response (AID 743043); settings: IGROV1 ovarian cancer cell cytotoxicity; series mostly up to 35 µM;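 note: more negative means fewer viable cells or more cytotoxicity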
[6] = toxicity toward immortalized ovarian surface epithelium – cell-based, plate reader, dry powder samples, cytotoxicity control for PAX8 inhibitor project, dose response (AID 743045); settings: IOSE-T80 ovarian epithelial cells; series mostly up to 35 µM;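 note: more negative values mean more cell killing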
[7] = general cell-killing toxicity readout – plate reader, dry powder samples, cytotoxicity control for PAX8 inhibitor project, dose response (AID 743021); settings: cell line, non-specific cytotoxicity counter-screen; series mostly up to 35 µM

Measured: outcome

O=C(Nc1cccc(F)c1)N1CCCCN2[C@H](CO)[C@@H](c3ccc(C#Cc4ccccc4)cc3)[C@H]2C1
inactive: [1] | [2] | [3] | [4]

CCCC#Cc1ccc([C@@H]2[C@@H](C#N)N(C(=O)C3CCCCC3)[C@H]2CO)cc1
not listed: [4] | [7]
inactive: all other assays above

Cc1cccc(-c2ccc(C3[C@@H]4CN(C(=O)Nc5ccc(C(F)(F)F)cc5)C[C@H]3N4)cc2)c1 (some centres not stated)
inactive: [1] | [2] | [3]

C[C@@H]1CN([C@@H](C)CO)S(=O)(=O)c2ccc(C#Cc3ccncc3)cc2O[C@H]1CN(C)C(=O)Nc1ccc2c(c1)OCO2
not listed: [3] | [6]
inactive: all other assays above

COc1ccc(CN(C)C[C@H]2OCCCC[C@H](C)Oc3ccc(NC(=O)Nc4ccc(C(F)(F)F)cc4)cc3C(=O)N([C@H](C)CO)C[C@H]2C)cc1
not listed: [4] | [5]
inactive: all other assays above
